# Data from PubChem BioAssay (NCI).
# This is part of a sample that, as a whole, favours compounds with a hit. Of some 79,000 tested, about 15% had one in any assay. A number with no mark means an inactive call. Calls of active or inactive are those of the source. Cut-off read from the data, not from the text of the source: active = growth inhibition above about 70%; inactive = the rest.
# What was measured:
# [1] = NCI Yeast Anticancer Drug Screen. Data for the rad50 strain (AID 155);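 note: 0% = growth of vehicle-only cultures of the same strain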; conditions: S. cerevisiae rad50 strain growth inhibition; at 50.0 µM; active compounds read high
# In short: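 Vehicle-treated cultures provide the reference for the growth inhibition reported for compound-exposed, repair-deficient yeast.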
# [2] = NCI Yeast Anticancer Drug Screen. Data for the mec2-1 strain (AID 157); conditions: S. cerevisiae mec2-1 strain, at 50.0 µM, active compounds read high
# In short: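 Test agents were screened against the mec2-1 yeast strain, with defined DNA repair or cell cycle alteration. Growth was scored as inhibition against vehicle-only controls.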
# [3] = NCI Yeast Anticancer Drug Screen. Data for the sgs1 mgt1 strain (AID 161);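 note: 0% = growth of cultures given vehicle only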; conditions: S. cerevisiae sgs1 mgt1 strain, at 50.0 µM, active compounds read high
# In short: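 Mutant yeast exposed to compound; growth scored against vehicle-only wells.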
# [4] = NCI Yeast Anticancer Drug Screen. Data for the cln2 rad14 strain (AID 165);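 note: 0% = growth equal to vehicle treated cultures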; conditions: S. cerevisiae cln2 rad14 strain, at 50.0 µM, active compounds read high
# In short: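 Growth of compound-exposed yeast (cln2 rad14 genotype) measured and expressed as inhibition relative to vehicle.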
# [5] = NCI Yeast Anticancer Drug Screen. Data for the bub3 strain (AID 167); conditions: S. cerevisiae bub3 mutant strain, at 50.0 µM, active compounds read high
# In short: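 Mutant yeast screening strain plus compound; vehicle-treated cultures serve as the 0% inhibition reference.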
# [6] = NCI Yeast Anticancer Drug Screen. Data for the mlh1 rad18 strain (AID 175); conditions: S. cerevisiae mlh1 rad18 strain growth inhibition; at 50.0 µM; active compounds read high
# In short: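 In this whole-cell yeast screen, a strain with altered DNA damage repair is challenged with compound, and its growth is measured against matched vehicle-treated controls.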
SMILES,growth inhibition [1],growth inhibition [2],growth inhibition [3],growth inhibition [4],growth inhibition [5],growth inhibition [6]
COC1=CC(=O)O/C1=C(\OC)C1OC1c1ccccc1 (stereo not given),-4%,-7.25%,2.9%,-1.35%,-6.5%,-24.9%
C[N+]1(C)CC2C3C=C(I)C(C3)C2C1 (stereo not given),26.8%,17.4%,15.2%,48.4%,11.9%,26.1%
O=C(CCN1C(=O)c2ccccc2C1=O)c1cnc[nH]1,13.8%,16.9%,13.4%,-4.5%,2.6%,10.4%
CCC1=NCCO1,5.85%,0.25%,-2.1%,4%,28.1%,-11.7%
CCOC(=O)C1C=C1C(C)(C)O (stereo not given),-15.4%,9.3%,-13.1%,1%,3.9%,-32.9%
COP(=O)(O)OP(=O)(O)OC,1.2%,-29.5%,25.2%,6.35%,13.8%,16.8%
CC(C#N)(Nc1ccccc1)c1ccccc1 (stereo not given),0.6%,6.75%,6.9%,-32.6%,-10.7%,-6.4%
CN(C)C(=S)S(=O)(=O)c1ccc([N+](=O)[O-])cc1,26.8%,14.7%,23.6%,-7.4%,31.6%,92.3% (active)
Cc1cnc(NCCCCNc2ncc(C)c(-c3ccccc3O)n2)nc1-c1ccccc1O,-5.25%,1.55%,-0.55%,-27.1%,-3.65%,4.8%
COc1cc(/C=C2\N=C(C)OC2=O)ccc1O,-2.8%,-6.5%,5.7%,-65.5%,2.95%,2.05%
Cc1cc(S(N)(=O)=O)c(SCc2nc(N)nc(N(C)C)n2)cc1Cl,-30.8%,-22.3%,-20.3%,9.05%,-37.4%,7.8%
CC(C)CCCC(C)C1CCC2(C)C3=C(CCC12C)C1(C)Cc2cnn(-c4ccccc4)c2C(C)(C)C1CC3 (stereo not given),-6.4%,-6.05%,-6.65%,-12.8%,-2.85%,-17.4%
O=C(O)c1ccc(C2CCCCC2O)cc1 (stereo not given),2.05%,6.15%,-9.2%,-14.6%,-2%,0.3%
O=c1nc2n(cc1F)C1OC(CCl)C(O)C1O2 (stereo not given),8.55%,-8%,15.7%,1.05%,6.9%,2.2%
Cc1ccc(S(=O)(=O)O)c2c([N+](=O)[O-])cccc12,-8.85%,6.75%,-11.1%,-32.4%,-9.85%,-22.6%
CC(=O)Oc1ccccc1C=C(C(=O)O)C(=O)O,-7.7%,-11.5%,-8.1%,-20.7%,-9.2%,-10.9%
CCN(CC)CCNc1ccc2ncn3c4c(OC)cccc4c(=O)c1c23,2.7%,-17.1%,21.8%,18.4%,-46.8%,67.2%
Cc1cccc(C2=N/C(=C\c3ccc4c(c3)OC(O)O4)C(=O)O2)c1 (stereo not given),-1.9%,6.55%,4.95%,3.55%,7.05%,-16.4%
Cn1c(=O)n(CCn2c(=O)n(C)c3ccccc32)c2ccccc21,-1.6%,14%,-3.15%,3.55%,4.5%,-3.8%
Clc1cccc2nc(-c3ccccn3)n(CCc3ccncc3)c12,90% (active),51.1%,84.7% (active),60.6%,74.7% (active),86.2% (active)
